Hit rate of the full screen: of about 2,300 compounds, about 1,500 (65%) were called active. How the calls were made is not given here. The set was probably picked from earlier hits. This is one part of the list. Results with a measured potency or affinity are listed apart.
Test: replicating M. tuberculosis growth inhibition, dose response, non-replicating M. tuberculosis project, H37Rv (AID 492952);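 further: Mycobacterium tuberculosis grown in culture; growth inhibition read after a week of incubation; 0% = bacteria alone untreated and 100% = bacteria with high antibiotic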
Conditions: series mostly up to 50 µM; inhibition: at the top concentration

Compound | inhibition
O=C(Nc1cccnc1)c1cc(Cl)ccc1Cl | 2.63% (inactive)
Cn1c(-c2cccc([N+](=O)[O-])c2)cnc1NCc1cccc(F)c1 | -0.03% (inactive)
Cc1ccccc1C1=N/C(=C/c2cccnc2)C(=O)O1 | -9.98% (inactive)
O=C1OC(/C=C/c2ccccc2)=NC/1=C\c1cccnc1 | 8.72% (inactive)
Cc1cc(OCCCn2ccnc2)ccc1C(C)C | 8.68% (inactive)
O=C(COc1ccc2ccccc2c1Br)N1CCCC1 | 11.9% (inactive)
O=S(=O)(c1ccc(Cl)c2ccccc12)N1CCCC1 | -2.3% (inactive)
Cc1ccc(C(=O)COC(=O)CCc2ccc(S(=O)(=O)N3CCCCC3)cc2)cc1 | -2.89% (inactive)
COc1cc(NC(=O)N2CCOCC2)cc(OC)c1 | 2.67% (inactive)
CCOC(=O)C1CCCN(Cc2nc(Cc3ccccc3Cl)no2)C1 (stereo not drawn) | -3.11% (inactive)
O=C(COc1c(Br)cc(Br)c2cccnc12)N1CCCCC1 | 1.93% (inactive)
Cc1cc(C)nc(SC2CC(=O)N(c3ccc(C)c(C)c3)C2=O)n1 (stereo not drawn) | -0.48% (inactive)
CC(=O)Nc1ccc(NC(=O)[C@@H]2CCCC[C@@H]2C(=O)O)cc1 | 6.64% (inactive)
Cc1nc(C(=O)Nc2ccccc2)sc1C(=O)Nc1ccccc1 | -3.5% (inactive)
NC(N)=N/N=C/c1cc([N+](=O)[O-])ccc1O | -0.86% (inactive)
NC(=O)N/N=C\c1cc(Br)ccc1O | 1.43% (inactive)
O=C1N=c2ccccc2=C1c1c(O)n(-c2cccc(F)c2)[nH]c1=O | 4.88% (inactive)
N/C(=N\OC(=O)c1cccc2ccccc12)c1cccnc1 | 11.1% (inactive)
Cc1ccc(C(=O)O/N=C(\N)c2cccc([N+](=O)[O-])c2)cc1 | 8.71% (inactive)
O=C(Cc1c(F)cccc1Cl)Nc1ncc([N+](=O)[O-])s1 | 6.48% (inactive)
N/C(=N\OC(=O)c1cccc(Br)c1)c1ccc([N+](=O)[O-])cc1 | -3.85% (inactive)
CCCNC(=O)NC(=O)COc1ccc2oc3ccccc3c2c1 | 7.11% (inactive)
O=C(COc1ccccc1)Nc1ccc(F)cc1 | 8.73% (inactive)
N#CC1=C(N)Oc2c(ccc3cccnc23)C1c1ccccc1 (stereo not drawn) | 1.24% (inactive)
O=C(NCCc1cccc(Cl)c1)c1cc2ccccc2oc1=O | -3.15% (inactive)

Compound | inhibition
COCCCC1CCN(Cc2nc(-c3ccccc3)no2)CC1 | -5.23% (inactive)
CC(C)(C)OC(=O)NCCC(=O)Oc1ccc2ccc(=O)oc2c1 | -10.2% (inactive)
O=C(NC(=S)Nc1ccc(F)cc1)C1CCCCC1 | 8.98% (inactive)
O=C(N/N=C/c1cccc([N+](=O)[O-])c1O)c1cccs1 | 10.5% (inactive)
O=C(O)c1ccccc1-c1ccccc1C(=O)Nc1nc2ccccc2s1 | 14% (inactive)
O=C(O)c1ccccc1C(=O)NNc1ccc(Cl)cc1 | 9.18% (inactive)
O=C(NCCN1C(=O)S/C(=C\c2ccccc2F)C1=O)C1CCN(S(=O)(=O)c2cccs2)CC1 | 4.18% (inactive)
O=S(=O)(Nc1ccc(O)c2ccccc12)c1ccc(F)cc1 | -0.46% (inactive)
O=c1cc(-c2ccccc2Cl)oc2c([N+](=O)[O-])c(O)cc(O)c12 | -1.85% (inactive)
CCC1CCC(c2nnc(-c3ccc([N+](=O)[O-])cc3)o2)CC1 (stereo not drawn) | 10.4% (inactive)
Cc1ccc(-c2nnc(Cc3ccc([N+](=O)[O-])cc3)o2)cc1 | -1.75% (inactive)
Cc1nc(Cl)nc(N(C)c2ccccc2)c1[N+](=O)[O-] | 4.31% (inactive)
COc1ccc(Cc2nnc(SCc3ccc([N+](=O)[O-])cc3)o2)cc1 | 4.06% (inactive)
O=C1CCCCC1Sc1nnc(-c2ccc3c(c2)OCO3)o1 (stereo not drawn) | -1.32% (inactive)
C(=C\c1ccccc1)/CSc1nc2ncccc2[nH]1 | 6.43% (inactive)
O=C(CCSc1ccccc1)N1CCCC1 | 3.77% (inactive)
CCS(=O)(=O)c1ncc(Cl)c(C(=O)Nc2ccc(S(=O)(=O)N3CCC(C)CC3)cc2)n1 | -3.77% (inactive)
CCCC(O)(CCC)C(=O)NNc1ccc(C)cc1 | 10.7% (inactive)
COc1ccc(CNC(=O)COC(=O)C2CC3C=CC2C3)cc1 (stereo not drawn) | 4.96% (inactive)
CCCCNC(=O)Cc1ccc(C)cc1 | -4.22% (inactive)
CC(C)CSc1nnc2c3ccccc3n(C)c2n1 | 1.04% (inactive)
O=C(c1cc2ccccc2o1)c1nc2c(n1O)CCCCC2 | 5.04% (inactive)
CCCOC(=O)c1ccc(NC(=O)Cc2cccs2)cc1 | 14% (inactive)
CCCOC(=O)c1ccc(NC(=O)C2C3C=CC(O3)C2C(=O)O)cc1 (stereo not drawn) | 3.84% (inactive)
CCCCOC(=O)c1ccc(NC(=O)C2CCCO2)cc1 (stereo not drawn) | 20.4% (inactive)

Compound | inhibition
O=C(Nc1ccccc1)c1ccc(Br)o1 | 12.3% (inactive)
CC1CCN(S(=O)(=O)c2cccc(C(=O)Oc3ccc([N+](=O)[O-])cc3)c2)CC1 | -2.52% (inactive)
C=CCN(CC=C)C(=O)Cc1ccc(F)cc1 | -3.08% (inactive)
O=C(CCNc1cccc(F)c1)c1cccc([N+](=O)[O-])c1 | -0.17% (inactive)
Nc1ccccc1C(=O)NNC1=C(C(=O)C(F)(F)F)CCC1 | -1.02% (inactive)
COc1ccc(C)c2sc(NC(=O)CCS(=O)(=O)c3ccccc3)nc12 | 4.31% (inactive)
Cc1ccc(-c2nnc(-c3cccs3)o2)cc1 | 0.17% (inactive)
O=C(NC1CCCC1)c1cc(-c2cccs2)on1 | 1.34% (inactive)
CN1C(=O)CC(N2CCC(c3nc4ccccc4s3)CC2)C1=O (stereo not drawn) | -6.77% (inactive)
COc1ccc(OCCOC(=O)CCS(=O)(=O)c2ccc(C)cc2)cc1 | 0.82% (inactive)
CSc1ccc(COC(=O)CCS(=O)(=O)c2ccc(C)cc2)cc1 | 6.07% (inactive)
O=C(CCS(=O)(=O)c1ccc(Cl)cc1)Oc1ccc2c(c1)OCO2 | 2.49% (inactive)
O=C(COc1ccc(F)cc1)Nc1ccc2c(c1)OCCO2 | 25.3% (inactive)
Cc1ccc(NC(=O)CC2SC3=NCCCN3C2=O)c(C)c1 (stereo not drawn) | 4.67% (inactive)
CC(C)c1ccc(C2=C(O)c3ccccc3C(=O)C2=O)cc1 | -2.49% (inactive)
Cc1ccc(C(=O)CCC2CCCC2=O)cc1 (stereo not drawn) | -3.32% (inactive)
NCCCN1CCOCC1 | -1.85% (inactive)
CC(CN1CCOCC1)OC(=O)c1ccc2c(c1)OCCO2 (stereo not drawn) | 0.51% (inactive)
CCOC(=O)Nc1ccc2c(c1)N(C(=O)CCN1CCOCC1)c1ccccc1S2=O (stereo not drawn) | 2.63% (inactive)
CC1CCCN(CCSc2ccc(Cl)cc2)C1 (stereo not drawn) | 12.8% (inactive)
Clc1ccc(SCCCCN2CCNCC2)cc1 | 4.18% (inactive)
CCOC(=O)C1CCN(CCCSc2ccc(Cl)cc2)CC1 | -0.24% (inactive)
O=Cc1ccc(-c2ccc(Cl)cc2Cl)[nH]1 | 22.4% (inactive)
O=C(CCCSc1nc2ccccc2s1)NCc1ccco1 | -2.55% (inactive)
Fc1ccc(COc2ccc(-c3nnco3)cc2)cc1 | 0.98% (inactive)

Compound | inhibition
COC(=O)CCSCc1cn2cc(Cl)ccc2n1 | -0.87% (inactive)
Cc1cc2n(n1)SC(Nc1ccccc1)N2 (stereo not drawn) | 3.35% (inactive)
CC(C)n1c(=S)[nH]c2ccccc2c1=O | 3.34% (inactive)
CC(C)(C)NCc1cc(Br)ccc1OC1CCCC1 | 4.3% (inactive)
COc1ccc(-n2c3c(cc(C(=O)NNc4ccccc4)c2=O)C(=O)CC(C)(C)C3)cc1 | -1.68% (inactive)
Clc1ccccc1OCc1nnc(-c2ccccc2)o1 | 4.87% (inactive)
c1ccc(Cc2nnc(-c3ccccc3)o2)cc1 | 2.02% (inactive)
O=C1NC(=S)S/C1=C\c1ccc(SCc2ccco2)o1 | -0.39% (inactive)
CN(CC(=O)Nc1ccc(Cl)cc1)C1CCCCC1 | -1.09% (inactive)
COc1ccc(OCCCC(=O)Nc2ccc(N3CCOCC3)cc2)cc1 | -1.48% (inactive)
Cc1ccc(C(=O)C=CNNC(=O)c2ccccc2)cc1 | 10.6% (inactive)
O=C(C1CCN(C2CC(=O)N(Cc3ccccc3)C2=O)CC1)N1CCCCCC1 (stereo not drawn) | -5.07% (inactive)
CC(C)CN(Cc1c(O)ccc2ccccc12)CC(C)C | 5.53% (inactive)
O=C(NCCSc1ccccc1)c1ccc(Br)cc1 | -3.27% (inactive)
CCOc1ccc(NC(=O)CCNC(=O)c2ccc(Br)cc2)cc1 | 11.1% (inactive)
COc1ccc(C(=O)C=CNNC(=O)c2ccc(Cl)cc2)cc1 | 1.86% (inactive)
COc1ccccc1CCNC(=O)c1ccc(C)o1 | 3.56% (inactive)
O=C(Oc1cccc2cccnc12)c1cccc(-n2cnnn2)c1 | -0.76% (inactive)
Cc1ccc(C2=N/C(=C\c3cccnc3)C(=O)O2)cc1 | -1.93% (inactive)
Cc1cccc(C2=N/C(=C\c3cccnc3)C(=O)O2)c1 | 0.69% (inactive)
CN(CCOCCOc1ccc(F)cc1)Cc1ccccc1 | -0.16% (inactive)
CN(CCCCOc1ccc(F)cc1)Cc1ccccc1 | -6.23% (inactive)
O=C1CC(N2CCN(c3ccccc3)CC2)C(=O)N1CCc1ccccc1 (stereo not drawn) | 3.41% (inactive)
CC(NC(=O)COc1ccccc1F)C1CC2CCC1C2 (stereo not drawn) | 10.3% (inactive)
O=C(COc1ccccc1)NC1CCCCC1 | 4.93% (inactive)

Compound | inhibition
O=C(NCCC1=CCCCC1)c1coc(=O)c(Br)c1 | -8.02% (inactive)
COc1cc(/C=N/Nc2cccc3cccnc23)cc(OC)c1O | 0.63% (inactive)
COc1ccc(N2CCN(CC(=O)NC(=O)NC(C)(C)C)CC2)cc1 | -7.18% (inactive)
COc1ccc(OCC(=O)Nc2ccc(N3CCN(C(=O)c4ccco4)CC3)cc2)cc1 | 2.2% (inactive)
CN(C)Cc1ccccc1Sc1ccc(Br)cc1 | 4.09% (inactive)
CC1CCCN(CCCOc2ccc([N+](=O)[O-])cc2)C1 (stereo not drawn) | -7.03% (inactive)
O=C1c2ccccc2C(=O)N1CCOc1ccc(F)cc1 | -6.11% (inactive)
COc1ccc(N=Cc2nc(-c3ccccc3)oc2OC(C)=O)cc1 | 9.7% (inactive)
COc1ccccc1N=Cc1nc(-c2ccccc2)oc1OC(C)=O | 9.47% (inactive)
CC1(C)CC(=O)C2=C(C1)OC(N)=C([N+](=O)[O-])C2c1ccc(C#N)s1 (stereo not drawn) | 25.2% (inactive)
C/C(=N\NC(=O)COc1cccc(C)c1)c1ccc2ccccc2c1O | 5.19% (inactive)
Cc1ccc(N2C(=O)CC(Sc3nccc(C)n3)C2=O)cc1 (stereo not drawn) | 3.55% (inactive)
O=C(CCC1CCCC1)NCc1ccccn1 | -3.52% (inactive)
COc1cccc(C(=O)C2CCCN(CC3=Cc4cc(OC)ccc4OC3)C2)c1 (stereo not drawn) | 9.31% (inactive)
COc1cccc(CC2(CO)CCCN(Cc3sc(N4CCCC4)nc3Cl)C2)c1 (stereo not drawn) | 0.34% (inactive)
CCOC(=O)N1CCC(NC(=O)C2CCN(c3nc(-c4ccc(OC)cc4)no3)CC2)CC1 | -1.07% (inactive)
CN1C(=O)CC(Sc2ccccc2C(=O)O)C1=O (stereo not drawn) | -2.37% (inactive)
CC(C)=CC1C(C(=O)Nc2ccc(Br)cn2)C1(C)C (stereo not drawn) | 8.89% (inactive)
C/C(=C\C(=O)c1ccc(Br)cc1)NNC(=O)c1ccccc1 | 20.2% (inactive)
Cn1[nH]c(-c2ccccc2)c(/C=N/O)c1=O | 3.15% (inactive)
COc1ccc(C(O)CNc2ccc(C)cc2)cc1 (stereo not drawn) | -0.87% (inactive)
CCOc1ccc(NCC(=O)c2ccc(C)cc2)cc1 | 11.1% (inactive)
CCOc1ccc(NC(=O)Cn2sc3nc(C)cc(C)c3c2=O)cc1 | -4.28% (inactive)
